Compound activity deposited in PubChem BioAssay by National Center for Advancing Translational Sciences (NCATS).
TRPML1 ag: activates the human TRPML1 channel; AID 624414; activation, % (no concentration beside the values); TRPML1-expressing cells, Ca2+ dye fluorescence, FDSS; 410,000 tested, 0.12% active; in the data active = activation above about 50%; inconclusive = mostly about 30% to 49%; note: 0% is about no effect
Target sequence (Q9GZU1 whole entry, looked up): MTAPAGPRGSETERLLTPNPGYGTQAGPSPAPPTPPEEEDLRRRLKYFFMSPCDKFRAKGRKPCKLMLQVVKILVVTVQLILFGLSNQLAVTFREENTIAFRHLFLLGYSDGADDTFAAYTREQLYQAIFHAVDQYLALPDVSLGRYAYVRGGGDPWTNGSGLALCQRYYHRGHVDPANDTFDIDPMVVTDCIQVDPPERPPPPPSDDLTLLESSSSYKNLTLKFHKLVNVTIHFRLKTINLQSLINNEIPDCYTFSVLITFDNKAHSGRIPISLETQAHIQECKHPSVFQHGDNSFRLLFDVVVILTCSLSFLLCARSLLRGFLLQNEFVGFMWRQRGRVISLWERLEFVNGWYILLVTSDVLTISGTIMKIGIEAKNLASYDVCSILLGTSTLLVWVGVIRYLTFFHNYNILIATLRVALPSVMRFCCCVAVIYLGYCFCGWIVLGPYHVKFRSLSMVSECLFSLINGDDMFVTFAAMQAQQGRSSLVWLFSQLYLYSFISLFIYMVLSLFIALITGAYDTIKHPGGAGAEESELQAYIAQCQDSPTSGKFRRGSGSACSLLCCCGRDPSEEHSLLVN
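Tetracycline-induced TRPML1-DL cells are seeded and incubated overnight before loading with a no-wash Ca2+ dye and quencher. Agonist activity is taken from the 110 s fluorescence read following compound pin-transfer on an FDSS, before EC80 54-4 challenge.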
TRPML1 inh: blocks the human TRPML1 channel | TRPML1-inducible cells, Ca2+ dye fluorescence, FDSS; hits give low values; inhibition of EC80 agonist-evoked calcium signal | activity change, negative = inhibition, % (concentration not given with the values) | 390,000 tested, 0.02% active; in the data active = activity change below about -50%; inconclusive = between about -30% and that limit;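 note: stimulus is agonist 54-4 at its EC80 concentration; % is set by controls: 0 for no effect and ±100 for the full control effect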
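TRPML1-DL cells, Tet-induced overnight (~16 h, 37 °C) at 1,500 cells/well, were loaded with Ca8 no-wash dye plus quencher for 45-90 min at room temperature. Compounds were pinned during FDSS kinetic reading; agonist 54-4 at EC80 (4 uM final) then added.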
TRPV1 ag: activates the human vanilloid receptor TRPV1; Q8NER1; activation, % at 8.33 µM; 320,000 tested, 0.19% active; TRPV1-expressing cells, Fluo-8 calcium influx, agonist mode; in the data active = activation above about 80%; inconclusive = between about 30% and that limit; note: 0% is about no effect
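Fluo-8 calcium influx in TRPV1-expressing cells, kinetic read (ex 480/em 520 nm). Compound added and read 3 min for agonist activity, followed by capsaicin at EC20 final and 2 min further read for enhancement.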
TRPV1 potentiator: potentiators of human vanilloid receptor 1 (TRPV1); Q8NER1; TRPV1-expressing cells, Fluo-8 calcium influx, capsaicin EC20 potentiation; potentiation, % at 8.33 µM; 320,000 tested, 0.02% active; AID 540277; in the data active = potentiation above about 80%; inconclusive = between about 30% and that limit; note: 0% is about no effect
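Cells expressing TRPV1 were dye-loaded with Fluo-8 and read kinetically: 10 s baseline, 3 min after compound (agonist portion), then 2 min after EC20 capsaicin (allosteric enhancer portion). Calcium-bound dye fluorescence at 480/520 nm.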
TRHR enhancer-1: allosteric enhancers of human TRH receptor; P34981; enhancement, % at 2 µM; 360,000 tested, 0.66% active; AID 493056; TRHR cells, fluo-8 calcium fluorescence, EC20 TRH enhancement; in the data active = enhancement above about 30%; note: 0% is about no effect
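TRHR-expressing cells loaded with fluo-8 calcium dye were read kinetically (ex 480/em 530) during compound addition, then stimulated with an EC20 of TRH (10 nM final). Enhancement of the Gq-mediated intracellular calcium response was scored.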
TRHR agonist-1: activates the human TRH receptor | P34981 | TRHR cells, calcium flux fluo-8, FDSS agonist mode | activation, % at 2 µM | 360,000 tested, 0.18% active; in the data active = activation above about 30%; note: 0% is about no effect
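Agonist-mode FDSS calcium read (Ex 480/Em 530, 1 s cycles) in 1536-well TRHR cells with fluo-8 dye, after 10-cycle baseline and 23 nL compound addition; TRH at EC20 (10 nM final) added afterwards for the enhancer phase.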
TRHR enhancer-2: human TRH receptor allosteric enhancement confirmation; shares compounds with TRHR enhancer-1; 970 tested, under 10 active; activity change, negative = inhibition, % at 46.1 µM; TRH receptor cell assay, enhancer confirmation qHTS; AID 493076;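 note: compound effect scored on response to added TRH at EC20 of 10 nM; 0% is about no effect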
TRHR agonist-2: human TRH receptor agonism confirmation; TRHR-expressing cells, agonist activation read-out; Potency, µM (top dose mostly 46.1 µM), inactives show at the top dose activation, hits mostly activators; 970 tested, 8% active; shares compounds with TRHR enhancer-1; note: potency is the fitted concentration of half-maximal effect; 0% is about no effect; nearly all actives have a fitted effect of over 75% in size
Starred values were filed as active, the others as inactive; ? = inconclusive; nt = not tested or not shown. Only some compounds are listed: those with a hit (about 0.96% of all), similar ones and a draw of the others. Unless noted, calls come from the whole dose curve; as a rule, active = well fitted curve in the direction sought with a large enough effect; inconclusive = small, poorly fitted or top-dose-only effect, or another doubt; inactive = no such curve, though single readings can be large; an effect the other way counts as inactive or inconclusive.

SMILES	TRPML1 ag	TRPML1 inh	TRPV1 ag	TRPV1 potentiator	TRHR enhancer-1	TRHR agonist-1	TRHR enhancer-2	TRHR agonist-2
CN(c1ccccc1)c1nc(C#N)nc(N2CCOCC2)n1	-1	nt	nt	nt	nt	nt	nt	nt
Brc1cc2c(cc1CSc1ncccn1)OCO2	3	1	-1	10	46*	0	-9	2%
COc1cc(NC2c3ccccc3C(=O)N2Cc2ccc3c(c2)OCO3)cc(OC)c1 (stereo not given)	1	-7	?	-6	1	-1	nt	nt
CCOc1cccc(NC(=O)C2CC(=O)NC(=Nc3ccccc3)S2)c1 (stereo not given)	0	25	2	7	84*	0	0	2%
Cc1c(Cc2ccccc2)c(=O)oc2c(O)c(O)ccc12	3	-24	-1	4	41*	0	-8	2%
Cc1ccn2c(NC3CCCCC3)c(-c3ccc(C)o3)nc2c1	0	nt	nt	nt	nt	nt	nt	nt
O=c1ccc(-c2nc3ccccc3n2Cc2ccc(Cl)cc2)c[nH]1	0	-8	18	-7	49*	1	-7	1%
O=C(NCCc1ccc(Cl)cc1)C12CC3CC(CC(O)(C3)C1)C2	-1	-1	?	-12	45*	0	0	1%
CCOC(=O)c1nnn(-c2nonc2N)c1CSc1nnc(N)s1	0	6	-4	-8	52*	0	-1	1%
COc1ccc(OC)c(/C=C/c2ccc3ccccc3[n+]2C)c1	0	nt	nt	nt	nt	nt	nt	nt
Cc1ccc2[nH]c(O)c(N=NC(N)=S)c2c1	-1	-6	0	-24	-7	0	nt	nt
COc1cc(/C=C2\SC(=S)N(Nc3ccccc3)C2=O)ccc1O	16	-8	19	11	-6	35*	2	16µM*
COc1ccc(NS(=O)(=O)c2ccc(N3CCCC3)c(NC(=S)Nc3ccc(SC(F)F)cc3)c2)cc1	1	4	-7	3	65*	0	2	-1%
COc1cc(/C=C2\SC(=Nc3ccc(O)cc3)NC2=O)cc(OC)c1OC	2	-7	4	?	2	0	nt	nt
O=C1CCCN1CCCNc1ncnc2c1cnn2-c1ccc(Cl)cc1	-1	-2	-2	4	54*	0	-8	5%
CC(=O)Nc1cc(NC(C)=O)c(N=Nc2ccccc2)cc1C	5	-3	-3	-13	63*	0	-3	2%
CCCCCCCCC(=O)N/N=C/c1ccccn1	1	3	19	-8	9	0	nt	nt
Nn1c(Cc2ccccc2)nc2ccccc2c1=O	0	6	nt	nt	nt	nt	nt	nt
COc1cc(CNCc2ccccn2)ccc1OCC(=O)NC1CCCCC1	1	9	-3	3	45*	-1	1	-1%
Cc1ccc(S(=O)(=O)/N=C2\C=C(Nc3cccc(C(=O)O)c3)C(=O)c3ccccc32)c(C)c1	3	-3	0	18	61*	-2	-12	3%
Cc1ccc(NC(=O)CN2CCc3ccccc3C2)cc1S(=O)(=O)N(C)C	1	20	6	-4	58*	0	-4	0%
Nc1[nH]nc2nc3ccccc3cc12	1	10	22	-10	69*	0	7	1%
CCOc1ccc(S(=O)(=O)Nc2ccccc2C(=O)Nc2ccccc2N2CCOCC2)cc1	1	10	16	-3	2	0	nt	nt
O=[N+]([O-])c1ccccc1S(=O)(=O)Nc1cccc(-c2ccc3nncn3n2)c1	0	-3	1	10	46*	1	3	0%
CCOc1ccc(N(Cc2nnc3n2CCCCC3)C(=O)Nc2cccc(C)c2)cc1	0	44	-6	20	58*	0	-5	1%
SMILES	TRPML1 ag	TRPML1 inh	TRPV1 ag	TRPV1 potentiator	TRHR enhancer-1	TRHR agonist-1	TRHR enhancer-2	TRHR agonist-2
Cc1cccc(N(C(=O)c2snc(C(N)=O)c2N)C(C(=O)NC2CCCC2)c2ccncc2)c1 (stereo not given)	0	-7	1	-6	42*	0	-1	0%
Cc1cccc(NC(=O)CSc2nnc(C3CC3)n2CC2CCCO2)c1C (stereo not given)	-1	-6	0	4	-7	0	nt	nt
COc1ccc(Cl)cc1S(=O)(=O)NC(C)C(=O)NCCCn1ccnc1 (stereo not given)	0	2	1	-15	67*	1	-2	-1%
O=C(/C=C/c1ccc(F)cc1)NC(=S)N1CCN(Cc2ccccc2)CC1	0	21	?	-3	-3	0	nt	nt
COC(=O)c1nnn(-c2nonc2N)c1CSc1nc2ccccc2s1	1	11	3	0	3	0	nt	nt
CC(C)(C)c1ccc(/C=C2\Oc3cc(O)ccc3C2=O)cc1	7	-22	?	3	-5	15	nt	nt
CN(CC(=O)NC(=O)NC1CCCCC1)c1ccccc1	-1	5	9	0	22	1	nt	nt
O=C(Nc1cccc2ncccc12)c1ccc(Cl)cc1	0	34	0	23	60*	0	2	0%
